In all, about 69,000 compounds went through this assay and about 8,600 (12%) showed an effect of 50% or more. The list comes from a sample in which strong results are over-represented; it also holds similar structures and randomly drawn compounds.
System: Plasmodium berghei
Assay: Screen against P. berghei liver stage (PbLuc), transformed with Luciferase, at 10uM
Assay type: functional, HepG2
Conditions: tested at 10 uM

| SMILES | INHIBITION |
| --- | --- |
| Cc1nnc(CN(C)CC2CCCCC2)o1 | 27.5% |
| Cc1sc2ccccc2c1S(=O)(=O)NCCNC(=O)C(C)C | -35% |
| N#Cc1ccc(OCC(O)CN2CCC(Cn3cccn3)CC2)cc1 (stereo not given) | 5.7% |
| COCc1ccc(C(=O)N2CCC(c3cc4nccnc4[nH]3)CC2)cc1 | 66.5% |
| O=C(c1cc2c(s1)CCC2)N1CCCC1Cn1cccn1 (stereo not given) | -18.8% |
| Cn1cc(S(=O)(=O)NC(=O)C2(c3ccccc3)CCC2)cn1 | 2.97% |
| Cc1nc(N)cc(C2CN(C(=O)c3cscn3)CCO2)n1 (stereo not given) | 35% |
| CC1C(=O)NCCN1CCOc1ccc(C#N)cc1 (stereo not given) | -17.2% |
| CC(C)CN1CC[C@@H]2[C@@H]1CCN2C(=O)N1CCCC1 | 31.9% |
| CC(=O)N(Cc1noc(C)n1)C1CCN(Cc2cc(C)on2)C1 (stereo not given) | -6.62% |
| CC(=O)N1CCN(CCNS(=O)(=O)c2c(F)cccc2F)CC1 | 31.6% |
| CNc1cc(C)nc(NCc2cc(C)cc3c(C)c(C)[nH]c23)n1 | 76.7% |
| Cc1cc(-c2cnn(CCNC(=O)CCn3cccn3)c2C2CC2)on1 | -1.85% |
| CN(Cc1ccco1)C[C@H]1OC[C@@H]2CCN(Cc3ccccn3)C[C@@H]21 | -14.7% |
| COc1c(CNCc2cccnc2N2CCOCC2)c(C)nn1C | -7.7% |
| Cc1nc(CN2CCOC3(CCCC3)C2)no1 | 42.5% |
| O=C(CN1CCN(c2nccs2)CC1)Nc1cccnc1 | -24.2% |
| COc1cccc(C(CO)NC(=O)NC(C)C)c1 (stereo not given) | 91.1% |
| COc1c(CNCCC(=O)NC2CCCCC2)c(C(C)C)nn1C | -7.81% |
| CS(=O)(=O)N1C[C@@H]2COC[C@]2(CN2CCOCC2)C1 | 65.9% |
| CCCOC(=O)c1ccc(-c2ccc(/C=C3\C(=O)NC(=N)N3C)o2)cc1 | -18% |
| O[C@@H]1CCN(CC2CCOC2)[C@H]1Cc1ccccc1 (stereo not given in full) | 46.7% |

| SMILES | INHIBITION |
| --- | --- |
| CCCN(C)C(=O)c1cc(S(=O)(=O)NCC)ccc1C | 16.6% |
| CC(C)[C@@H]1CN(C2CCN(Cc3ccccc3)CC2)C[C@H]1NS(C)(=O)=O | 64.9% |
| c1ccc2c(Cc3nnc([C@H]4CCN(C5CCCCC5)C4)o3)c[nH]c2c1 | 8.67% |
| Cc1cc(C[S+]([O-])Cc2ccccc2C)no1 (stereo not given) | -23.3% |
| COc1ccc2nnc(CCCC(=O)NCCc3ccccn3)n2n1 | 51.9% |
| COCC(=O)N1CCCC2(CCN(c3cncnc3)C2=O)C1 (stereo not given) | 25.2% |
| O=C(NCc1cn2c(n1)SCC2)c1cn(CCN2CCCCC2)nn1 | 21% |
| Cc1cccn2c(=O)cc(CN3CCCC3Cn3cncn3)nc12 (stereo not given) | -30.7% |
| Cc1cccc(NC(=O)Cn2nc3ccccn3c2=O)c1C | -7.35% |
| Cc1cccc(CN2C(=O)CO[C@@H]3CN(C4CCOCC4)C[C@H]32)c1 | -18.2% |
| CNC(=O)[C@@H]1C[C@@H](NC(=O)CSc2ccccc2)CN1C1CCOCC1 | 54.6% |
| COCCO[C@H]1CCN(c2ccc(C)nn2)[C@H]1Cc1cccnc1 | 5.68% |
| Cc1ccc(N2CC3(COCCN(Cc4cnn(C)c4)C3)OCC2=O)s1 (stereo not given) | 31.7% |
| COc1ccc(CN2CCN(C(C)=O)CC2)cc1SC(F)(F)F | 21.9% |
| c1cnnc(N2CCCC2CNCc2cccs2)c1 (stereo not given) | 19.5% |
| CC1c2ncc(Cn3cccn3)n2CCN1c1ncccn1 (stereo not given) | 23.1% |
| Oc1ccc2oc3c(c2c1CN1CCOCC1)CCCC3 | -115% |
| CCOc1ccc(NC(C)c2nnnn2-c2ccccc2)cc1CO (stereo not given) | 20.9% |
| Cc1cnc(C(=O)N2CCCN(Cc3cnn(C(C)C)c3)CC2)cn1 | 9.06% |
| Cc1cc(C)c2[nH]c(C(=O)NCCN3CCOC3=O)c(C)c2c1 | 24% |
| CNc1nc(C)c(C(=O)N2C[C@@H](C(=O)O)[C@H](C3CC3)C2)s1 | 83.8% |
| CC(C)(C)CN(CCC#N)Cn1cc(Cl)cn1 | 40.7% |

| SMILES | INHIBITION |
| --- | --- |
| CC1(C)[C@@H]2CC=C(CN3CCCn4nc(C(=O)NCCO)cc4C3)[C@H]1C2 | 68.4% |
| c1cc(-c2nn3c(CN4CCOCC4)nnc3s2)ccn1 | 26.7% |
| O=C(CCN1CCCCC1c1cc2ccccc2[nH]1)N1CCOCC1 (stereo not given) | 55.8% |
| COc1ccc(NC(=O)C2CC(=O)N(C)C2)cn1 (stereo not given) | 45.7% |
| CN(C)[C@H]1CCCCN(C(=O)c2cccc(N3CCS(=O)(=O)CC3)c2)C1 | 30.9% |
| CNC(=O)[C@H]1C[C@H]2CN(C(=O)NC(C)C)C[C@@H]1O2 | 57.5% |
| Cn1cccc1C(=O)N1CC[C@H]2C[C@@H](c3ccncn3)O[C@@H]2C1 | 41.5% |
| O=C([C@@H]1C[C@@H]2CCN(C3CCOCC3)C[C@H]2O1)N1CCOCC1 | -28% |
| Cc1ccnn1CCNC(=O)C1CCN(S(=O)(=O)c2ccc(F)cc2)C1 (stereo not given) | 41.2% |
| COc1ccccc1CNc1ncnc2c1NC(=O)CN2 | -79.3% |
| c1ccc(CCNc2cccc(C3CCCNC3)n2)cc1 (stereo not given) | 34% |
| Cc1cc2nc(C(C)C)cc(NC(C)c3nncn3C)n2n1 (stereo not given) | 47.6% |
| COCCCSc1ccc(NCc2ccc(C)cn2)cc1 | 72.2% |
| Cc1cc(NCCc2c[nH]cn2)nc(-c2cccnc2)n1 | -14.1% |
| Cc1cc(C)c(CNC(=O)NCc2ccc3c(c2)OCCO3)c(=O)[nH]1 | -54.6% |
| COc1cccc(CN2C[C@@H]3CC[C@@](O)(c4ccccn4)[C@@H]3C2)c1OC | 24.8% |
| O=C(CN1CCCC1CC(=O)c1ccccc1)NCc1ccccn1 (stereo not given) | 1.93% |
| Cn1cccc1C(=O)N1CCC2(CC1)CN(c1ccsc1)C(=O)CO2 | 71.9% |
| O=C(c1cccc(Oc2ccccc2)c1)N1CCCC(O)(CO)CC1 (stereo not given) | 16.1% |
| Cn1ccc(C(=O)NC2CCC23CCN(Cc2nccs2)CC3)c1 (stereo not given) | 38.2% |
| COCCN1CCN(CC(=O)N(C)Cc2ccsc2)CC1C (stereo not given) | -39.2% |
| CN(C)C(=O)c1ccc(C(C(=O)O)N(C)Cc2ccccc2Cl)cc1 (stereo not given) | 44.3% |

| SMILES | INHIBITION |
| --- | --- |
| Cc1sc2c(C3CCNCC3)nc(Nc3cccc(F)c3)n2c1C | 54.6% |
| CN(C)CCN1CCO[C@H]2CN(C(=O)N(C)C)C[C@H]21 | 33.4% |
| O=C(c1ccc2nccnc2c1)N1CCN(CCO)[C@@H]2CS(=O)(=O)C[C@@H]21 | 41.5% |
| CN1CCN(C(=O)c2cc(C#N)cn2C)c2ccccc2C1 | -59.5% |
| COCC(=O)N1CCc2nc(NC(C)C)nc(NC(C)C)c2CC1 | 48.4% |
| Cc1nn(C)c2c(N3CCN(C(=O)C4CCCCC4)CC3)ncnc12 | 44.1% |
| COc1cc(C(=O)N2CCCS2(=O)=O)cc(Cl)c1OC | 21.1% |
| CN(Cc1cnccn1)C(=O)[C@@]12CNC[C@@H]1CN(Cc1ccccc1)C2 | -22.3% |
| CC(CCN1CCCn2nc(CNS(C)(=O)=O)cc2C1)c1ccccc1 (stereo not given) | 27.6% |
| CC(C(=O)N1CCCN(c2ccccc2C#N)CC1)n1cccn1 (stereo not given) | -6.44% |
| Cc1cnc(C)c(N2CCCC(CO)(Cc3cccc(Cl)c3)C2)n1 (stereo not given) | 34.6% |
| CCn1cc(CNc2ccc(Br)c(OC)c2)cn1 | 32% |
| Cc1ccccc1N1CCN(C2CCCN(C(=O)CCC(C)C)C2)CC1 (stereo not given) | 46.6% |
| Fc1ccccc1Oc1nccnc1C1CCCN(C2CCOCC2)C1 (stereo not given) | -3.02% |
| COCCN1CCC(CNc2nc3ccccc3o2)CC1 | 61% |
| CCOc1ncccc1C(=O)N1CCCC1c1c(C)nn(C)c1OC (stereo not given) | 32.4% |
| COCc1ccc(CNc2cncc(-n3cccn3)n2)cc1 | -21.9% |
| CCc1noc(C(C)N(C)CC(=O)Nc2cccc(C)n2)n1 (stereo not given) | -29.2% |
| c1ccc2oc(CN3CCCCC3Cn3cncn3)nc2c1 (stereo not given) | 55.4% |
| CN1C(=O)CCCC12CCCN(C(=O)c1cccc(C(F)(F)F)c1)C2 (stereo not given) | 40.8% |
| Cc1c(C(C)NC(=O)Nc2ccc(F)c(F)c2)cnn1C (stereo not given) | 6.26% |
| CCn1c(C)nnc1SCCNC(=O)c1sc(C(C)C)nc1C | -12.1% |

| SMILES | INHIBITION |
| --- | --- |
| Cc1cnc(C)c(-c2cc(O)c3c(c2)CN(Cc2nccs2)CCO3)n1 | -16.9% |
| CSCC(=O)Nc1cccc(Oc2ccccn2)c1 | -9.93% |
| CN(Cc1nc2ccccc2s1)C1CCCN(c2cccnn2)C1 (stereo not given) | 24.7% |
| N#Cc1c(-c2ccccc2)csc1N | 49.7% |
| CCc1ncc2c(n1)CN(CC(=O)Nc1nncs1)CC2 | 33.8% |
| CC(C)Oc1ccc(C(=O)N2CCC(Nc3cccnn3)CC2)cn1 | -73.2% |
| O=C1CC2(CCN(Cc3ccc4cccc(O)c4n3)CC2)CN1 | 58.6% |
| CNC(=O)[C@H]1C[C@H]2CN(C(=O)Nc3ccccc3)C[C@@H]1O2 | -26.5% |
| CC1c2ncc(COc3cccnc3)n2CCN1C(=O)C1=CCCCC1 (stereo not given) | -6.23% |
| CN1CCC(N(C)CCC(=O)N2CCN(Cc3cccc(F)c3)CC2)C1 (stereo not given) | -0.991% |
| CCN1CCN(c2ccc(NC(=O)CC(C)C)c(C)c2)CC1 | 35.7% |
| CN(C)Cc1nn(C)c2c1CCN(C(=O)c1cccnc1)C2 | 17.4% |
| O=C(c1ccco1)N1CCC2(CCCN(c3ncc(F)cn3)C2)C1 (stereo not given) | 43% |
| Clc1ccc(CN2CCC(C3CCN(Cc4cccnc4)CC3)C2)cc1 (stereo not given) | 36.8% |
| CCc1nnc(Nc2cccc(C3CCN(CCO)CC3)n2)s1 | 55.7% |
| COc1cc(CNCC2CN(C3CC3)CCO2)cc(OC)c1 (stereo not given) | -18.3% |
| COc1ccc(CC(=O)NC(C)c2nc3cccnc3n2C(C)C)cc1 (stereo not given) | 90.5% |
| C[C@@H]1CN(C(=O)C2CCS(=O)(=O)CC2)C[C@]1(C)O | -7.81% |
| Cc1nn(C)c2nc(N(C)CCN(C)C)sc12 | 39.1% |
| CN(C)C(=O)N1C[C@H]2CC[C@@H](C1)N(C(=O)CCCn1cncn1)C2 | 6.8% |
| CN(C)S(=O)(=O)c1ccc(CN2CCCC2c2cccs2)o1 (stereo not given) | 22.3% |
| N#Cc1ccc(C(=O)N2CCn3cc(CN4CCCCC4)nc3C2)cc1 | 52% |

From ChEMBL document CHEMBL4513216, “Probing the Open Global Health Chemical Diversity Library for Multistage-Active Starting Points for Next-Generation Antimalarials” (ACS Infect Dis, 2020)
